ELG1 genotoxic = qHTS screen for small molecules that induce genotoxicity in human embryonic kidney (HEK293T) cells expressing luciferase-tagged ELG1. HEK293T ELG1-luciferase reporter, luminescence, 16 h. Potency, µM (doses to about 46 µM), for the others: at the top dose activity change, positive = activation, actives largely listed as activators. 330,000 compounds, 1.3% hits; note: % of control where 0% means no effect; nearly all actives have a fitted effect of over 60% in size
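Screening used a luciferase reporter fused to human ELG1 in HEK293T cells. Luminescence was read on a CCD plate imager after 16 hr exposure and 30 min ONE-Glo incubation.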
SMN2 splice enh = qHTS Assay for Enhancers of SMN2 Splice Variant Expression | HEK293 SMN2-luciferase splicing reporter, luminescence, 30-36 h | 210,000 compounds, 2.8% hits | AID 1458, 2008 | Potency, µM (highest dose often 46.1 µM), without a hit: at the highest dose activity change, positive = activation, most hits filed as activators; note: % of control where 0% means no effect; nearly all actives have a fitted effect of over 55% in size
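qHTS luciferase splicing reporter: luminescence rises when SMN2 exon 7 is included in transfected HEK293 cells. Compound exposure lasted 30-36 h at 37C, with 4.5 mM final sodium butyrate as control, followed by a ONE-Glo read.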
KinaseGlo FLuc = Counterscreen for Luciferase (Kinase-Glo TM) Inhibition; Kinase-Glo luciferase, ATP luminescence, 8 min; Potency, µM (top dose mostly 38.3 µM), inactives show at the top dose activity change, negative = inhibition, hits mostly inhibitors; 200,000 compounds, 0.28% hits; note: % is set by controls: 0 for no effect and ±100 for the full control effect; nearly all actives have a fitted effect of over 60% in size
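Luminescence was the read-out, taken after 8-minute incubation at ambient temperature. Luciferase turned over luciferin with 10 uM ATP in imidazole pH 7.2 buffer containing KCl, MgCl2, Tween 20 and BSA.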
FLuc counter = qHTS profiling assay for firefly luciferase inhibitor/activator using purifed enzyme and Km concentrations of substrates (counterscreen for miR-21 project). purified FLuc, Km substrates, luminescence inhibition. Potency, µM (top dose mostly 57.5 µM), for the others: at the highest dose activity change, negative = inhibition, hits mostly inhibitors. 360,000 compounds, 6.9% hits. Luciferin 4-monooxygenase (Photinus pyralis), P08659;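 note: plate controls were vehicle for no effect and reference inhibitor for full effect; nearly all actives have a fitted effect of over 55% in size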
Target sequence (P08659 whole entry, looked up): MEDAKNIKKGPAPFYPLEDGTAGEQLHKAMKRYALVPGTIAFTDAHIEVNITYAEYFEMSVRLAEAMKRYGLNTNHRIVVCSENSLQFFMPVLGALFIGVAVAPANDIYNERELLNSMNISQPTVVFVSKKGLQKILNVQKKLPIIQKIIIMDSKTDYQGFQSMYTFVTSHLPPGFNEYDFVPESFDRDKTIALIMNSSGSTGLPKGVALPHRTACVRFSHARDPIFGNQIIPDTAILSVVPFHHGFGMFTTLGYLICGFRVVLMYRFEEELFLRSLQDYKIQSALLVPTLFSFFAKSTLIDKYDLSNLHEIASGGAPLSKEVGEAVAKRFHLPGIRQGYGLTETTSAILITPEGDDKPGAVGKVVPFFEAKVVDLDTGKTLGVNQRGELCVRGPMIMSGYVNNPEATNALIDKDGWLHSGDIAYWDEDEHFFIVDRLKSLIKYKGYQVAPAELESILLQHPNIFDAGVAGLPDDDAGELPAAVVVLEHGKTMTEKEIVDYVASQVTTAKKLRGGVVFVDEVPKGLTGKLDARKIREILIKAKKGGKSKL
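Purified P. pyralis luciferase (10nM final) with 10uM D-luciferin and 10uM ATP (Km levels) in 50mM Tris acetate pH 7.5, 10mM Mg acetate, 0.01% Tween-20, 0.05% BSA; qHTS 6-point titration, ~60 µM downward; luminescence read.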
Rab9 promoter act = qHTS Assay for Rab9 Promoter Activators; Huh7 Rab9 promoter-luciferase reporter, luminescence, 24 h; Potency, µM (doses to about 9.22 µM), without a hit: at the highest dose activation, negative = inhibition, most hits filed as activators; 320,000 compounds, 2.8% hits; AID 485297, 2010; note: % of control where 0% means no effect; nearly all actives have a fitted effect of over 60% in size
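Luciferase signal after 10 min detection reagent at ambient indicates Rab9 promoter upregulation; stably transfected Huh7 cells were treated 24 h with compound in DMSO at 37 °C, 5% CO2.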
NPC1 prom act = qHTS Assay for NPC1 Promoter Activators. Huh7 NPC1 promoter luciferase reporter, 24 h. 320,000 compounds, 2.4% hits. Potency, µM (series often up to 9.22 µM), for the others: at the top dose activation, usual class: activators. AID 485313, 2010; note: % of control where 0% means no effect; nearly all actives have a fitted effect of over 60% in size
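Quantitative HTS used a cell-based reporter: Huh7 cells stably bearing the NPC1 promoter upstream of luciferase were treated with compounds for 24 h, and promoter activation was read as luminescence.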
Active calls of the source: *; ? = inconclusive; / = not tested or not shown; [ ] = dose if it differs, or a comment. Rows were chosen to be rich in hits. Some 7.4% of all compounds tested hit in one or more screens of this group. Calls come from the whole dose curve; as a rule, active = well fitted curve in the direction sought with a large enough effect; inconclusive = small, poorly fitted or top-dose-only effect, or another doubt; inactive = no such curve, though single readings can be large; an effect the other way counts as inactive or inconclusive. Potency is the fitted concentration of half-maximal effect.

SMILES | ELG1 genotoxic | SMN2 splice enh | KinaseGlo FLuc | FLuc counter | Rab9 promoter act | NPC1 prom act
COc1cccc(-c2coc3ccc(Br)cc3c2=O)c1 | / | ? | 1% | / | / | /
CC1CCN(C(=O)c2cc3ccccc3o2)CC1 | 13µM* | ? | -6% | 19µM* | ? | ?
Cc1cccc(C(=O)NCCc2csc(C)n2)c1 | 41% | 1.6µM* | 6% | 3% | 5% | -1%
Cc1c(C(=O)OCCOc2ccccc2)[nH]c2c1C(=O)CC(c1ccccc1)C2 (configuration not stated) | / | -19% | / | 4% | / | /
CC(C)COc1ccc(-c2nnc(-c3ccco3)o2)cc1 | ? | 4µM* | -15% | 1.1µM* | 0.32µM* | 0.45µM*
CCOC(=O)C1(Cc2cccc(OC)c2)CCCN(C(=O)c2cc(C)on2)C1 (configuration not stated) | ? | / | / | 12µM* | 3.2µM* | ?
O=C(/C=C/c1ccc([N+](=O)[O-])cc1)Nc1cccnc1 | ? | 13µM* | ? | 5.4µM* | 3.5µM* | 2.8µM*
O=C(Nc1ccc2c(c1)OCCO2)c1ccc(Cl)cc1 | ? | / | / | 1.5µM* | 0.45µM* | 0.71µM*
COCCn1c(CNC(=O)c2ccccc2C)nc2cccnc21 | / | / | / | -1% | / | /
Nc1c(C(=O)Nc2ccccc2F)sc2nc(-c3ccco3)ccc12 | ? | -19% | -2% | ? | ? | ?
COc1ccccc1OCCNC(=O)c1cccc(S(=O)(=O)N2CCN(C)CC2)c1 | 12% | / | / | 13µM* | 1% | -4%
COCC(=O)Nc1nc(-c2ccc([N+](=O)[O-])cc2)cs1 | 0% | 3% | 0% | -5% | ? | 0%
CCOC(=O)CNC(=O)c1ccc2[nH]c3ccccc3c2c1 | 7% | -7% | 2% | 17µM* | -3% | -4%
Cc1ccc(CN(C(=O)COc2cccc(Cl)c2)c2ccccn2)o1 | / | / | / | -2% | / | /
N[C@@H](Cc1ccc(O)cc1)C(=O)Nc1ccc2ccccc2c1 | 6% | / | / | ? | 16% | 27%
CCCCNC(=O)c1ccc2c(c1)ncn2C1CCCC1 | ? | 4% | -2% | 17µM* | 4% | 0%
O=C(C1CCCN(S(=O)(=O)c2cccc3nsnc23)C1)N1CCN(c2cccc(Cl)c2)CC1 (configuration not stated) | / | -3% | / | -7% | / | /
Cc1ccc(C(=O)Nc2ccncc2)o1 | -2% | -6% | -4% | -2% | 2% | 1%
COc1ccc(N=C2C(=O)Nc3ccc(C)c(Br)c32)cc1 | 3% | / | / | 8.5µM* | -7% | -4%
Fc1ccc(C[n+]2csc3ccccc32)cc1 | 4% | 2% | -3% | 7.6µM* | 2% | -4%
COc1ccc([N+](=O)[O-])cc1C1NN=C(c2ccccc2O)S1 (configuration not stated) | 4% | -17% | 0% | ? | 16% | -3%
C=CCn1cc(/C=N/NC(=O)COc2cccc3cccnc23)c2ccccc21 | 2% | 12% | -2% | ? | 1% | 0%
OCc1cn(-c2ccccc2)nc1-c1ccc2c(c1)OCCO2 | 5% | -26% | -1% | 21µM* | ? | ?
COc1ccc(CCn2c(=O)c3ccccc3n(CC(=O)Nc3cccc(C)c3)c2=O)cc1OC | / | 5% | / | 6% | / | /
COc1ccc(/C=C\C(=O)Nc2ccccc2C(=O)O)cc1OC | / | / | 4% | / | / | /
SMILES | ELG1 genotoxic | SMN2 splice enh | KinaseGlo FLuc | FLuc counter | Rab9 promoter act | NPC1 prom act
COc1ccc2nc(N(Cc3cccnc3)C(=O)c3ccco3)sc2c1 | / | / | / | 17µM* | / | /
COc1ccc(C(=O)Nn2c(SCC(=O)NC3CCCC3)nc3ccccc3c2=O)cc1 | ? | -41% | -9% | 9.5µM* | 0.89µM* | 3.2µM*
O=C(COC(=O)COc1ccc(Cl)cc1Br)NC1CC1 | -3% | / | / | / | / | /
CN(C)c1ccc(C2=NOC(CN3C(=O)c4ccccc4S3(=O)=O)C2)cc1 (configuration not stated) | ? | 13µM* | -2% | 3µM* | 0.63µM* | 3.2µM*
COc1ccc(NC(=O)c2ccc3c(=O)n4nc(Nc5cc(C)ccc5C)sc4nc3c2)cc1 | / | / | / | -1% | / | /
O=C(Nc1ccc(N2CCOCC2)cc1)c1ccc2ncsc2c1 | 19% | / | / | / | / | /
COc1cccc(C2C(C(=O)Nc3ccc(Cl)cc3)=C(C)Nc3c(C(=O)Nc4ccccc4)cnn32)c1OC (configuration not stated) | / | 4% | / | -6% | / | /
Cc1nn(-c2ccccc2)c(C)c1C(=O)OCC(=O)Nc1ccccc1F | ? | / | / | 4.8µM* | 2.2µM* | 4µM*
O=C(NC12CC3CC(CC(C3)C1)C2)c1ccc(-c2ccc(Br)cc2)o1 | ? | 16µM* | 2% | 4.8µM* | ? | ?
Cc1ccc(-c2cc(C(=O)Nc3cccnc3)c3ccccc3n2)o1 | 0% | 3% | -19% | 6µM* | 16% | 0%
Clc1ccc(-c2cc3ncc4c(n3n2)-c2ccccc2OC4)cc1 | / | -3% | / | -8% | / | /
CCCCC(CC)COC(=O)COc1ccc(Cl)cc1Cl (configuration not stated) | / | 8% | / | / | / | /
Cc1ccc(S(=O)(=O)Nc2cc(Cl)c3oc4c(c3c2)C(=O)CC(C)(C)C4)cc1 | / | -4% | / | -6% | / | /
COC(=O)c1ccccc1NC(=O)/C=C/c1ccco1 | -5% | 15% | -11% | 15µM* | 28% | 10%
CCOC(=O)N/N=C/C(Cl)=C/c1ccccc1 | ? | ? | -2% | 17µM* | ? | ?
CCCCOc1ccc(CSc2nnc(C)n2N)cc1[N+](=O)[O-] | 14% | / | -20% | 7.6µM* | 26% | 20%
COc1ccc2c(c1)c1c(c(=O)n(-c3cccc(Cl)c3)c(=O)n1CC(=O)N1CCCC1)n2C | / | / | / | -1% | / | /
Cc1noc(NS(=O)(=O)c2ccc(N/C=C\C(=O)c3ccccc3)cc2)c1C | 17% | 5% | 1% | ? | -2% | 1%
Cc1nn(-c2ccccc2)c(Cl)c1/C=N/Nc1ccc(S(=O)(=O)Nc2ccccc2C(=O)O)cc1[N+](=O)[O-] | 0% | 11% | -4% | 4% | -6% | 0%
CN(C(=O)c1ccc(C#N)cc1)c1nnc(-c2ccccn2)s1 | 10% | -14% | 2% | -10% | 4% | -3%

From PubChem
